Screening results deposited in PubChem BioAssay by several laboratories.
An excerpt weighted towards active compounds, which were near 4% of everything screened.
BoNT F protease: BoNT/F light chain protease inhibitors, primary screen, biochemical, flow cytometry, MLPCN library | Multiplex microsphere protease cleavage assay | hit rate 0.22% among 360,000 | AID 588497, 2011 | inhibition, % at 10 µM; in the data active means inhibition above about 35%, passing the limit was not always enough; inconclusive means no clear call, values can overlap the other calls; further: plate controls were buffer without enzyme for full effect and enzyme alone for no effect
Autofluor counter: flagged as autofluorescent in microsphere protease counterscreen. compound autofluorescence counterscreen, microsphere flow cytometry; hits give high values. fluorescence intensity (test concentration not listed). hit rate 3.1% among 360,000. AID 624483; in the data active means fluorescence intensity above about 16000; inconclusive means no clear call, values can overlap the other calls
Anthrax LF prot: Bacillus anthracis LF protease inhibitors, primary screen, biochemical, multiplex microsphere, MLPCN library | inhibition, % at 10 µM | multiplex microsphere protease cleavage assay | hit rate 0.12% among 360,000 | AID 588501, 2011; further: plate controls were buffer without enzyme for full effect and enzyme alone for no effect
Target sequence (P15917 whole entry, looked up): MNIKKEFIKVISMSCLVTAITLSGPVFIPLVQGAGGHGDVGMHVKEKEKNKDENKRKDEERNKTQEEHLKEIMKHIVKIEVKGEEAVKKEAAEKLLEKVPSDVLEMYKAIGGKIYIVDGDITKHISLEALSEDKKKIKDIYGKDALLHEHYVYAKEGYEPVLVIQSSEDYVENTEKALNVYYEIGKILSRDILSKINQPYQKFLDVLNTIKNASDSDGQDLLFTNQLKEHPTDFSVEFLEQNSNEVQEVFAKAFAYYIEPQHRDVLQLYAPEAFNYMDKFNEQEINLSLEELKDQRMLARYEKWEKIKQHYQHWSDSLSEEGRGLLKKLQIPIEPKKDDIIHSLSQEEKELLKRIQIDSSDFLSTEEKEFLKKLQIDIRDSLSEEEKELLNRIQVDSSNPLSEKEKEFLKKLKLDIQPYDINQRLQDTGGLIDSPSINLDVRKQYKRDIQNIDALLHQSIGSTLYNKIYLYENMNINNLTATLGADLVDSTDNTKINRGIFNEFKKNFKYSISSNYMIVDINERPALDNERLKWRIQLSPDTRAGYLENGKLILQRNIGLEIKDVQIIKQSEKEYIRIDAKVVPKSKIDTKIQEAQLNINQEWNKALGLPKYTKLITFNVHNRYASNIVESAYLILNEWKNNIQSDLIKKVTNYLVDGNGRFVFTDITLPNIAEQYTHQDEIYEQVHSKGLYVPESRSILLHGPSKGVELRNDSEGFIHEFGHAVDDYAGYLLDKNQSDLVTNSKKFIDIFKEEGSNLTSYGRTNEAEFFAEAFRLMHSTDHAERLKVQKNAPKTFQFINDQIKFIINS
MazF activator: activators of E. coli MazEF toxin-antitoxin RNase, primary screen, biochemical, fluorescence, uHTS; hit rate 0.32% among 350,000; Endoribonuclease toxin MazF (Escherichia coli (strain K12)), P0AE70; FAM/BHQ RNA-DNA oligo cleavage fluorescence, 5 h; activation, % at 20 µM; in the data active means activation above about 50%
BoNT-A LC inh2: BoNT/A light chain protease inhibitors, primary screen, biochemical, flow cytometry, MLPCN library. Botulinum neurotoxin type A light chain protease (Clostridium botulinum A str. ATCC 3502). multiplex microsphere protease substrate cleavage. inhibition, % at 10 µM. hit rate 0.17% among 360,000. AID 588499, 2011; further: plate controls were buffer without enzyme for full effect and enzyme alone for no effect
DUSP3 inh: VHR1 phosphatase inhibitors, primary screen, biochemical, absorbance, uHTS; inhibition, % at 13.3 µM; recombinant VHR phosphatase, pNPP absorbance; hit rate 0.52% among 290,000; AID 1654, 2009; in the data active means inhibition above about 50%
The depositor's hits bear a star; u = inconclusive; x = not tested or not shown. Unless noted, no stated cut-off is given here; in the data, active means inhibition above about 30%; inconclusive means no clear call, values can overlap the other calls; inactive means below that.

SMILES | BoNT F protease | Autofluor counter | Anthrax LF prot | MazF activator | BoNT-A LC inh2 | DUSP3 inh
N#Cc1c(N)[nH]c2ccc(Sc3ccccc3)cc12 | -2 | 3715 | -7 | 9 | 0 | x
Cn1c(=O)cc(N2CCc3ccccc32)[nH]c1=O | -4 | 5757 | -7 | 6 | 0 | -5
CCn1cc([N+](=O)[O-])c(C(=O)Nc2ccn(Cc3ccccc3F)n2)n1 | -1 | 23949* | -1 | 9 | -1 | 14
COC(=O)c1c(N2C(=O)[C@H]3[C@@H](C2=O)[C@]2(C(=O)Nc4ccccc42)N2CCC[C@@H]32)sc(C)c1C | x | x | x | x | x | 24
CCn1c(C(=O)NCCCN2CCc3ccccc3C2)cc2sccc21 | -3 | 24380* | -2 | -9 | -1 | 20
O=C(O)c1ccccc1S(=O)CCO (stereo not drawn) | 2 | 22978* | 2 | -3 | 0 | 24
COc1ccc(C(=O)NC(=S)NCc2ccccc2)cc1OC | -5 | 4884 | -5 | 5 | -1 | 15
O=C(Nc1ncc2c(n1)-c1ccccc1OC2)c1ccc(Cl)cc1Cl | 1 | 16392* | -1 | 10 | 1 | 24
COC(=O)c1ccccc1NC(=O)C1CCCN(S(=O)(=O)c2ccccc2)C1 (stereo not drawn) | 4 | 19578* | 3 | 3 | u | 0
COc1ccc2ccccc2c1CN1CCSCC1 | u | 13289 | -16 | -1 | -42 | -24
CNC(=O)N(C1=NCC(C)S1)c1ccc(F)cc1F (stereo not drawn) | -5 | 23465* | -3 | -1 | u | 10
O=C(Nc1ccccc1N1CCCCC1)c1cccs1 | -5 | 24609* | -3 | -6 | -3 | -11
COc1ccc(C(=O)Nc2ccc3c(c2)nc(CN2CCN(C(C)=O)CC2)n3C)cc1 | u | 4998 | -2 | 3 | 0 | 19
Cc1ccc(C)c(OCCN2CCOCC2)c1 | u | 3945 | -6 | 8 | u | -4
CCOC(=O)CSc1nc2c(c(-c3ccc(C)o3)c1C#N)CCCC2 | -2 | 23315* | 0 | 4 | 0 | 13
CCCCNC(=O)COC(=O)c1c2c(nc3ccccc13)/C(=C/c1cccs1)CC2 | 19 | 6060 | 25 | -22 | 39* | 8
CCc1ccc(N(CC(=O)NCc2ccc3c(c2)OCO3)C(=O)c2csnn2)cc1 | -2 | 3893 | -1 | -8 | -2 | 53*
COc1c(/C=N/Nc2nc(N3CCCCC3)nc(N3CCCCC3)n2)cccc1[N+](=O)[O-] | -12 | 11568 | 4 | 2 | -2 | 29
Cc1ccccc1N(CC(=O)NC1CCCC1)C(=O)C1(C)CC(=O)N=C2C=CC=CN21 (stereo not drawn) | -4 | 4045 | -2 | 5 | 0 | 22
O=C(Cc1ccc(F)cc1)c1ccc(O)cc1O | 1 | 19761* | -1 | 1 | 1 | 22
CS(=O)(=O)NC1CCN(Cc2ccccc2)CC1 | -5 | 22396* | 1 | 1 | u | -2
Cc1noc(C)c1COC(=O)CCOc1ccccc1 | -4 | 17725* | -1 | -5 | -2 | -8
CCCCn1nnnc1C(c1cc2ccccc2o1)N(CCC#N)Cc1ccccc1 (stereo not drawn) | -1 | 4505 | 1 | x | 0 | x
N#C/C(=C/c1ccc(Sc2nc3ccccc3[nH]2)o1)c1cccc(F)c1 | -2 | 23920* | -2 | 2 | 0 | 7
COc1ccc(COCC(O)CN2CCCC(C(F)(F)F)C2)cc1 (stereo not drawn) | 6 | 4885 | 1 | x | 0 | 21
SMILES | BoNT F protease | Autofluor counter | Anthrax LF prot | MazF activator | BoNT-A LC inh2 | DUSP3 inh
O=C(O)C(c1ccccc1)N1C(=O)/C(=C\c2ccc(-c3ccc(Br)cc3)o2)SC1=S (stereo not drawn) | 13 | 4524 | 24 | -237 | 65* | -16
O=C1CSC(c2ccccc2)N1Cc1ccccc1 (stereo not drawn) | u | 16347* | -32 | x | -39 | -18
Cc1cc(NC(=O)CN2C(=O)NC3(CCC(C)CC3)C2=O)no1 (stereo not drawn) | -11 | 2473 | 0 | 4 | 0 | 51*
Cc1nc2n(COCCO)cnn2c(=O)c1Br | 0 | 2534 | -1 | 8 | 0 | 14
COc1ccc(CCNC(=O)COC(=O)COc2ccc(C#N)cc2)cc1 | -3 | 4213 | 4 | -5 | -1 | -19
COc1ccc(N(C(=O)C(C)C)S(=O)(=O)c2ccc(Cl)cc2)cc1 | 2 | 16342* | -2 | 1 | 0 | 14
O=C(NCc1ccccc1)c1c[nH]c2cc3c(cc2c1=O)OCCO3 | 0 | 16706* | -4 | 37 | -1 | -9
O=C(c1ccccc1[N+](=O)[O-])N1CCC(Cc2ccccc2)CC1 | -3 | 22923* | 0 | -6 | -2 | -15
COc1ccc(NC(=S)Nc2cc(-c3ccccc3)[nH]n2)cc1Cl | -17 | 11985 | -4 | 3 | -2 | 0
O=C1NC2(CCCCC2)C(=O)N1c1ccc(Cl)cc1 | 6 | 3536 | -8 | 5 | -1 | 5
O=[N+]([O-])c1cccc(C(O)C23CN4CN(CN(C4)C2)C3)c1 (stereo not drawn) | 9 | 3388 | 19 | -2 | -4 | 8
COc1ccc(OC)c(/C=N/NC(=O)CSc2cc(C)nc3c(OC)cccc23)c1 | -8 | 4599 | -3 | 7 | 0 | 53*
CNc1ccccc1C(C)(C)c1cn(-c2ccc([N+](=O)[O-])cc2)nn1 | -24 | 3594 | 3 | 5 | 0 | 53*
O=C(CNS(=O)(=O)c1cccs1)N1CCCCC1 | 6 | 5995 | 0 | 7 | 0 | 34
O=C(c1ccccc1)[C@@H]1[C@@H](C(=O)c2ccc(F)cc2)[C@@]2(C(=O)Nc3ccccc32)[C@H]2c3ccccc3C=CN12 | 17 | 7809 | 29 | -3 | 39* | 5
CCCc1nc2n[nH]c(N)c2c2c1CCC2 | -3 | 2759 | 0 | -4 | 0 | 10
CC(NC(=O)CSc1nnc(COc2ccccc2)o1)c1ccccc1 (stereo not drawn) | 8 | 4423 | -3 | 11 | -2 | 33
Cc1ccc(C(C)C)c(OCC(=O)NNC(=O)C2CSC3(C)CCC(=O)N23)c1 (stereo not drawn) | x | x | x | 1 | x | x
O=C(O)CS(=O)(=O)c1ccc(C(F)(F)F)cn1 | -9 | 4697 | -7 | -6 | -1 | -2
O=C(Cc1cccs1)N1CCN(c2nc(-c3ccc(Cl)cc3)cs2)CC1 | -2 | 21233* | -4 | 2 | u | 26
CCOc1ccc(C(=O)N2CCC(C(=O)c3ccc4c(c3)OCCO4)CC2)cc1 | 0 | 17361* | 1 | -1 | 1 | 37
